High-throughput results deposited in PubChem BioAssay by Center for Chemical Genomics, University of Michigan.
The entries come from a sample that favours hits as a whole.
Dicer processing = human Dicer pre-microRNA cleavage inhibition | Q9UPY3 | cat-ELCCA pre-miR-21 Dicer processing, chemiluminescence; hits give high values | z-score at 25 µM | 47,000 compounds, 6% hits | AID 1347074; in the data active = z-score above about 3, passing the limit was not always enough;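 also: plate controls were vehicle for no effect and no enzyme for full effect; higher signal means more uncleaved substrate so more Dicer inhibition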
* = called active by the depositor.

SMILES	Dicer processing
COc1ccc(C2C(C(=O)OC(C)C)=C(C)Nc3nc4ccccc4n32)cc1OC (configuration not stated)	0.71
CCOC(=O)NC(NC(C)c1ccccc1)(C(F)(F)F)C(F)(F)F (configuration not stated)	-0.53
COC(=O)c1ccc(CSc2ccccc2NC(=S)Nc2cccc(C(F)(F)F)c2)o1	4.4*
O=C1c2cc(S(=O)(=O)Nc3ccccc3)ccc2-c2ccc(S(=O)(=O)Nc3ccccc3)cc21	-0.06
O=C(CCc1ccc(O)cc1)N/N=C/C=C/c1ccccc1	0.44
COc1ccc(S(=O)(=O)Nc2cccnc2)c(C)c1C	1.1
COc1ccc(C2CC(C(F)(F)F)n3nc(C(N)=O)cc3N2)cc1OC (configuration not stated)	-0.89
COC(=O)c1cc(=O)n2c(-c3ccccc3)nnc2s1	-0.52
Cc1cc(O)cc(C)c1NS(=O)(=O)c1ccccc1	3.5*
CC(=O)OC12CC3CC(C1)CC(C(=O)O)(C3)C2	-7.5
CC(C)(C)SC(=S)SCC(=O)c1ccc(Cl)cc1	-2.7
CC(=O)c1ccc(C#CC(C)(C)O)s1	-0.68
Cc1cc(Oc2ccnc3cc(Cl)ccc23)cc(C)c1Cl	-0.76
COc1ccccc1-c1nnc(SCc2ccccc2Cl)o1	1
O=C(Nc1ccc(N2CCOCC2)cc1)c1ncn[nH]1	2
CCCOc1ccc(C2C(C#N)=C(N)Oc3n[nH]c(CCC)c32)cc1 (configuration not stated)	-3.9
O=C1CSC(=O)N1C(c1ccccc1)(c1ccccc1)c1ccccc1	4.5*
Cn1c(SCC(=O)Nc2ccc(F)c(Cl)c2)nnc1-c1cncc(C#Cc2ccccc2)c1	-1.8
Cc1cc2oc(=O)sc2cc1NS(=O)(=O)c1cccc2cccnc12	-3.6
CC1CC(C)(C)N(C(=O)Nc2cccc(Cl)c2)c2ccccc21 (configuration not stated)	6.6*
CCOC(=O)c1c(C)n(-c2ccccc2)c2c1cc(O)c1ccccc12	-1.9
Cc1ccccc1CSc1nc2c(c(=O)n(C)c(=O)n2C)n1C	5.2*
Cc1ccc(CN2C(=O)C3C(c4ccc(Cl)cc4)OC4(C(=O)c5ccccc5C4=O)C3C2=O)cc1 (configuration not stated)	-0.37
Cc1cccc2nc(CSc3nnnn3-c3ccccc3)cn12	6.5*
CC1CCc2c(sc3nc(SCC(N)=O)n(-c4ccccc4)c(=O)c23)C1 (configuration not stated)	1.3
SMILES	Dicer processing
O=C(/C=C/Sc1ccccn1)c1ccc(Br)cc1	3*
O=C(O)CCSC(CC(=O)c1ccc(Cl)cc1)c1ccccc1 (configuration not stated)	-0.31
CCOC(=O)/C(C#N)=C/c1cccc(OC)c1OC	-0.61
CCc1ccc(-c2nnc(-c3ccc(Cl)cc3)o2)cc1	3.3*
Cn1c(N)c(C(=O)N/N=C/c2ccccc2)sc1=S	-0.88
C=CCSc1nc2ccccc2n1CC(=O)O	1.5
CCN(Cc1c(C)[nH]c2ccc(C)cc2c1=O)C1CCCCC1	-0.38
CCCCCSc1nncc(=O)[nH]1	4.2*
CCCn1c(NCc2ccncc2)nc2ccccc21	1.3
Cc1ccc(SCc2c(Cl)sc3ccccc23)cc1	0.15
CCCC(=O)N1c2cc(C)ccc2C(=C2SC(C(=O)OC)=C(C(=O)OC)S2)C(=S)C1(C)C	2
O=C1C2C3C=CC(CC3)C2C(=O)N1c1cccc(Cl)c1 (configuration not stated)	3.3*
O=S(=O)(c1ccccc1)c1ccc(S(=O)(=O)N2CCN(C3c4ccccc4-c4ccccc43)CC2)s1	3.4*
O=C1NC(c2ccccc2)Nc2sc3c(c21)CCN(Cc1ccccc1)C3 (configuration not stated)	1.2
CC(=O)c1ccc(N2CCN(S(=O)(=O)c3ccc(S(=O)(=O)c4ccccc4)s3)CC2)cc1	-0.13
O=C1CC(c2cccs2)CC2=C1C(c1ccc(Cl)cc1)Nc1ccccc1N2 (configuration not stated)	65
O=C(NC1CCCC1)c1ccc2noc(-c3ccc(Cl)cc3)c2c1	0.05
O=C(Oc1c(Cl)cc(Cl)c2cccnc12)c1cccs1	1.4
N#Cc1cn(-c2ccc(Cl)cc2)c(=O)[nH]c1=O	-1.2
CN(C)c1ccc(/C=C(\C#N)C(N)=O)c(Cl)c1	-0.64
O=C1c2cccc3cccc(c23)C(=O)N1c1ccc(Cl)cc1	6*
N#Cc1cnn(-c2c(Cl)cc(C(F)(F)F)cc2Cl)c1N	-0.67
COCCCNC(=O)c1nc2ccccc2c(=O)n1/N=C/N(C)C	0.57
CCOC(=O)N1CCN(C2CC(=O)N(c3ccc(OC)cc3)C2=O)CC1 (configuration not stated)	-0.82
Oc1ccc(Oc2ccc(C(F)(F)F)cn2)cc1	0.24
SMILES	Dicer processing
COc1cc(C2c3c(oc4ccccc4c3=O)C(=O)N2c2nncs2)ccc1OCC(C)C (configuration not stated)	-0.19
Cc1cc(=O)n2ncnc2n1CC(=O)N/N=C/c1ccc(Cl)cc1	-0.7
Cc1[nH]nc(Nc2ccc(C(C)C)cc2)c1[N+](=O)[O-]	0.47
O=C1c2ccccc2C(=O)N1c1cscc1S(=O)(=O)c1ccc(Cl)cc1	-1.6
COc1cc(C2C(C(=O)OC3CCCC3)=C(C)NC3=C2C(=O)CC(C)(C)C3)cc(Cl)c1O (configuration not stated)	0.63
CC1CN(c2ccc(Oc3nc4c(Cl)cc(Cl)cc4s3)c([N+](=O)[O-])c2)CC(C)O1 (configuration not stated)	0.76
CNC(=S)N/N=C/c1ccc(OC)c(Br)c1	1.2
O=C(CN1CCOCC1)Nc1ccccc1Sc1nccc(C(F)(F)F)n1	-1.4
COCCOC(=O)c1c(C)oc2ccc(OC(=O)C(C)(C)C)cc12	7.3
CCc1ccc(C2Nc3cccc4cccc(c34)N2)cc1	0.54
c1ccc(CN2CCC(Nc3ncnc4scc(-c5ccccc5)c34)CC2)cc1	-1.1
COC(=O)C1=C(C)NC2=C(C(=O)CC(C)(C)C2)C1c1cc2c(cc1Br)OCO2 (configuration not stated)	0.96
CCOc1ccc(CN2CCN(Cc3cc(Br)ccc3O)CC2)cc1	2
CCOC(=O)C1=C(O)C(=O)N(C2CCCCC2)C1	-0.9
CC(C)(C)OC(=O)N1Cc2ccccc2C[C@@H]1C(=O)NCc1cccs1	-0.54
CC(C(=O)NNC(=O)C(C)(C)C)n1nnc(-c2cc(C(F)(F)F)cc(C(F)(F)F)c2)n1 (configuration not stated)	3.8*
Cc1cc2n(n1)C(c1cccc(O)c1O)Nc1ccccc1-2 (configuration not stated)	21*
COc1cc(C(F)(F)F)nc2ccc(Br)cc12	-5.1
CCN(CC)CCn1c(=O)c(Cc2ccc(OC)cc2)nc2ccccc21	-1.2
O=S(=O)(O)c1ccc2c(c1)Cc1cc(S(=O)(=O)O)ccc1-2	-0.48
NC(=O)CN1C(C(=O)c2ccccc2)=C(NCc2ccccc2)c2ccccc2S1(=O)=O	0.71
Cc1ccc(C)c(N2CCN(c3ncnc4nc[nH]c34)CC2)c1	-2.2
CCOC(=O)C1=C(C)Nc2nnnn2C1c1cc(Br)ccc1OC (configuration not stated)	47*
CN1C(=O)CC(NCc2ccc(S(N)(=O)=O)cc2)C1=O (configuration not stated)	3.2*
O=C(O)CCSc1nnc2sc3ccccc3n12	0.75
SMILES	Dicer processing
COc1ccc(/C(O)=C2\C(=O)C(=O)N(CCN(C)C)C2c2ccc(C)cc2)cc1 (configuration not stated)	1.2
Cc1cccc(C(=O)Nc2ccccn2)c1	-1.2
C=CCNC(=S)NNC(=O)c1sc2nnc(-c3ccccc3)c(-c3ccccc3)c2c1N	16
CCOC(=O)CCCSc1nc(N)c2c3c(sc2n1)CCCC3	3.1*
O=C1N(CN2CCN(C(c3ccccc3)c3ccccc3)CC2)c2ccccc2C12OCCO2	-0.92
CCc1nc(S(C)(=O)=O)c(C#N)cc1C	-0.07
CC(C)S(=O)(=O)c1csc(C(N)=O)c1Cl	-2
Cc1cc(N/N=C/c2ccc([N+](=O)[O-])s2)nc2c(N)n[nH]c12	2.5
